Screening data from PubChem BioAssay.
A selection: hits, their analogues and other compounds. The true share with any hit is near 2.9%.
EBNA-1 inhibitor = blocks EBNA-1 binding to DNA; hit rate 0.34% among 300,000; AID 1950; EBNA-1 DNA binding, fluorescence polarization; inhibition, % at 14.8 µM; in the data active means inhibition above about 28%
PAFAH1B2 FP inh = PAFAH1B2 (human) inhibition; AID 492953; P68402; hit rate 1.2% among 340,000; inhibition, % at 3.39 µM; recombinant PAFAH1B2, FP-rhodamine activity probe, fluorescence polarization;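 active means inhibition above the mean of all tested compounds plus 3 SD, cut at about 24% in these data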;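 further: 0% = enzyme with DMSO and 100% = wells lacking PAFAH1B2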
Target sequence (P68402 whole entry, looked up): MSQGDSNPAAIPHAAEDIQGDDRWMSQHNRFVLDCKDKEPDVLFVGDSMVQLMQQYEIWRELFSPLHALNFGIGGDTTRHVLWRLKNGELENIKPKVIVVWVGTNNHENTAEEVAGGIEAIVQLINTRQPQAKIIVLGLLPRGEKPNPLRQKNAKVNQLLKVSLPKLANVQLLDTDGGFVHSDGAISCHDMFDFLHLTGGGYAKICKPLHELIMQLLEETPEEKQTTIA
PAFAH1B3 inh = inhibitors of human PAFAH1B3 | recombinant PAFAH1B3, FP-rhodamine probe, fluorescence polarization | hit rate 0.28% among 340,000 | inhibition, % at 3.39 µM | Q15102;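 active means inhibition above the screen-wide average of all tested compounds plus 3 SD, cut at about 25% in these data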;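 further: 0% = enzyme with DMSO only and 100% = wells lacking PAFAH1B3 protein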
Target sequence (Q15102 whole entry, looked up): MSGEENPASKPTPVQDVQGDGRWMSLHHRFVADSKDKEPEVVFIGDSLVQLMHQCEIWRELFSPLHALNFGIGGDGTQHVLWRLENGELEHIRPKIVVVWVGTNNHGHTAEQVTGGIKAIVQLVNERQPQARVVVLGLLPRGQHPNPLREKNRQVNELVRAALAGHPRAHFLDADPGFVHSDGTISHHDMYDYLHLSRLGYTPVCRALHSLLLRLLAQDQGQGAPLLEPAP
rCAG binder = r(CAG) repeat RNA binding; TO-PRO-1 dye displacement fluorescence; inhibition, % at 3 µM; hit rate 1.3% among 370,000; AID 651821;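 active means inhibition above the plate cutoff, the mean of all test compounds on that plate plus 3 SD, cut at about 35% in these data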;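 further: 0% = DMSO alone and 100% = 100 µM mitoxantrone as full dye displacement; higher means more dye released from RNA so lower well fluorescence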
ZTA counter = ZTA (EBV) inhibition in EBNA-1 counter-screen; P03206; inhibition, % at 11 µM; hit rate 0.15% among 320,000; AID 2234; ZTA-DNA binding, fluorescence polarization; in the data active means inhibition above about 33%
PAFAH2 inh = inhibitors of human PAFAH2; Q99487; recombinant PAFAH2, FP-rhodamine activity probe, fluorescence polarization; inhibition, % at 3.39 µM; hit rate 0.99% among 340,000; AID 492956;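 active means inhibition above the mean over all tested compounds plus 3 SD, cut at about 30% in these data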;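 further: inhibitors block probe labeling of enzyme so polarization drops; 0% = enzyme with DMSO and 100% = wells lacking PAFAH2 protein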
rCAG binder conf = r(CAG) RNA repeat binding, confirmation; shares compounds with rCAG binder; TO-PRO-1 dye displacement fluorescence; inhibition, % at 3 µM; hit rate 70% among 4,300;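 active means inhibition above a per-plate cutoff, the mean inhibition of sample wells plus 3 SD, cut at about 35% in these data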;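 further: loss of TO-PRO-1 fluorescence as compound displaces dye from 1x1 AA loop RNA; 0% = DMSO only wells and 100% = 100 µM mitoxantrone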
DNA CAG counter = disrupts DNA CAG TO-PRO-1 complex, flagging rCAG hits; inhibition, % at 3 µM; shares compounds with rCAG binder; d(CAG) DNA oligo TO-PRO-1 dye displacement, fluorescence; AID 652068; hit rate 94% among 4,300;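 active means inhibition above its plate's cutoff, the mean test-well inhibition plus 3 SD, cut at about 4.8% in these data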;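 further: 0% = DNA dye mix with DMSO and 100% = 100 µM mitoxantrone; hits displace the dye from DNA and so lower well fluorescence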
DNA CAG DR = counter-screen for rCAG binders: inhibitors of DNA CAG TO-PRO-1 complex; shares compounds with rCAG binder; IC50, µM; hit rate 20% among 250; AID 686960; DNA CAG/GTC duplex TO-PRO-1 dye displacement fluorescence; in the data active means IC50 below about 10 µM
* marks the source's active call; other numbers are inactive results; i = inactive; · = no result given.

SMILES	EBNA-1 inhibitor	PAFAH1B2 FP inh	PAFAH1B3 inh	rCAG binder	ZTA counter	PAFAH2 inh	rCAG binder conf	DNA CAG counter	others
CSCC(=O)NC1CCCN(C2Cc3ccccc3C2)C1 (stereo not drawn)	0	4	-4	0	-1	6	·	·
CCCS(=O)(=O)c1c(S(=O)(=O)CCC)c2c(N)cccn2c1C(=O)c1ccc(OC)cc1	1	-3	1	19	9	0	·	·
O=C(O)CC/C(=C\c1ccc(N2CCCC2)c([N+](=O)[O-])c1)c1nc2ccccc2s1	-2	103*	9	70*	14	17	89*	53*
O=C(CSC1=NS(=O)(=O)c2cc(Cl)ccc2N1)Nc1ccccc1C(F)(F)F	8	6	6	52*	7	4	52*	11*	DNA CAG DR=>30
CC(Oc1ccc(Cl)cc1)C(=O)Nc1ccc(S(=O)(=O)Nc2nccs2)cc1 (stereo not drawn)	3	16	1	44*	-12	-10	36*	11*
COc1cc(C2C3=C(Nc4nc(N)[nH]c(=O)c42)c2ccccc2C3=O)ccc1O (stereo not drawn)	0	8	4	61*	-3	23	28	20*
COCCNC(=S)N(C)[C@H]1C[C@H]2c3[nH]c4c(-c5cccc(C)c5)cccc4c3CCN2C[C@H]1[C@H](C)O	·	·	·	7	·	·	·	·
O=C(c1cccc(S(=O)(=O)Nc2ccccc2Cl)c1)N1CCCCCC1	0	13	14	10	3	3	·	·
CC1CCCN(S(=O)(=O)c2ccc(C(=O)Nc3nnc(C4CC4)o3)cc2)C1 (stereo not drawn)	6	3	2	16	1	-2	·	·
C#CCOCCOCCOCCNc1nc(N2CCN(C(=O)CCCCCCCCCCNC(=O)[C@@H](CCSC)n3cc(CCO)nn3)CC2)nc(N2CCN(C(=O)CCCCCCCCCCNC(=O)[C@@H]([C@H](C)O)n3cc(C)nn3)CC2)n1	4	-5	-1	17	6	-10	·	·
O=C(COC(=O)c1ccc(C(F)(F)F)cc1)Nc1cccc(S(=O)(=O)NC2=NCCCCC2)c1	·	3	5	2	·	21	·	·
CC(=O)Nc1ccc(Nc2c3c4c(cccc4n(C)c2=O)C(=O)c2ccccc2-3)cc1	-5	14	11	-97	1	14	·	·
COCCN=c1scc(-c2ccco2)n1/N=C/c1ccc(O)c(O)c1O	-4	-8	8	48*	1	25	60*	30*
O=C(O)c1cc(N/N=C2/CC(c3ccccc3)Oc3ccccc32)ccc1Cl (stereo not drawn)	21	2	7	46*	20	17	62*	22*
Cc1ccc(NC(=O)C(C)OC(=O)c2ccc(NS(=O)(=O)c3ccc(F)c(F)c3)cc2)cc1 (stereo not drawn)	1	1	-2	58*	-17	8	67*	20*
Cc1ccc(C)c2c1[nH]c1ccc([N+](=O)[O-])cc12	-1	0	7	40*	-7	-16	30	14*
CCOc1ccc(/C=N/NC(=O)C2CCCC2)c(OCC)c1	1	2	2	-1	9	1	·	·
COCCNC(=O)c1onc(CSc2ccc(C(C)C)cc2)c1C(=O)O	-2	18	3	25	-22	-3	·	·
COc1ccccc1N1CCN(C(=O)C(=O)c2c[nH]c3ccccc23)CC1	-8	5	-7	3	-8	-9	·	·
CCC1=NN2C(=N)/C(=C\c3ccc(SCc4ccco4)o3)C(=O)N=C2S1	-1	-13	-66	65*	10	-19	56*	20*
COc1cccc(NC(=O)C2CCCN2C(=O)Nc2ccc(Cl)cc2)c1 (stereo not drawn)	·	·	·	1	·	·	·	·
O=C(CCc1ccccc1)Nc1cc2c3c(c1)CCC(=O)N3CCC2	0	11	10	42*	13	2	8	1
CN(C)c1ccc(NC(=O)NC2CCCCN(Cc3cccc(Cl)c3)C2=O)cc1 (stereo not drawn)	·	·	·	6	·	·	·	·
O=C(NCCc1c[nH]c2ccccc12)C(=O)c1c[nH]c2ccccc12	2	5	-1	11	-2	-6	·	·
O=c1cc(-c2ccccc2)nc2c(-c3ccccc3)c(C(F)(F)F)[nH]n12	11	·	·	92*	13	·	77*	42*
SMILES	EBNA-1 inhibitor	PAFAH1B2 FP inh	PAFAH1B3 inh	rCAG binder	ZTA counter	PAFAH2 inh	rCAG binder conf	DNA CAG counter	others
Cc1ccc2nc(Cl)c(/C=N/Nc3ccc(C(=O)O)cc3)cc2c1	5	4	10	41*	21	-4	23	5.3*
O=C(COC(=O)c1c[nH]c2ccccc12)NCc1ccccc1	·	·	·	0	·	·	·	·
CN(Cc1ccccc1)C(=O)Cn1nnc(-c2ccccc2)c1COc1ccc2ccccc2c1	·	·	·	8	·	·	·	·
CCOC(=O)C1=NN(c2ccccc2)C(=O)/C1=C\c1ccc(N(C)C)cc1	0	3	7	61*	11	4	63*	19*
O=C(Nc1cccc(Cl)c1)Nc1nnc(-c2ccncc2)s1	11	7	-4	66*	7	8	45*	22*
O=C(CSc1nc2ccccc2nc1N1CCOCC1)N1CCN(S(=O)(=O)c2cccc([N+](=O)[O-])c2)CC1	·	·	·	8	·	·	·	·
Cc1nc(NS(=O)(=O)c2ccccc2)sc1C(=O)NN	2	·	·	83*	14	·	9	4
COC(=O)[C@]12C[C@H](CC(=O)N3CCSCC3)C(=O)N(CCc3ccc(OC)c(OC)c3)C1=C[C@H](C1CCCC1)O[C@@H]2C	·	·	·	4	·	·	·	·
O=C(CCCN1C(=O)C(=Cc2ccc3c(c2)OCO3)SC1=S)Nc1ccc(C(=O)O)c(O)c1	·	·	·	77*	·	·	78*	45*
NC(=O)c1ccsc1NC(=O)COC(=O)c1cccnc1Cl	·	4	7	5	·	5	·	·
O=Cc1sc(Nc2ccccc2)nc1Cl	-1	-2	5	1	-16	-6	·	·
COc1cccc(Nc2nc3ccccc3nc2NS(=O)(=O)c2cccs2)c1	16	11	-1	74*	9	8	88*	59*
CC1(C(=O)NS(=O)(=O)c2cccc(C#N)c2)CCN1C(=O)Cc1ccc(-c2ccccc2)cc1 (stereo not drawn)	·	·	·	41*	·	·	44*	11*
